Assay outcomes as filed in PubChem BioAssay.
A selection: hits, their analogues and other compounds. The true share with any hit is near 2.3%.
CCT modulator – cytosolic chaperonin activity modulation; purified chaperonin ATPase assay, HTRF ADP detection, 30 min; activity change, % (concentration not given with the values), hits read low; 360,000 compounds, 0.3% hits; AID 651819; in the data active = activity change below about -30%; note: % is set by controls: 0 for no effect and ±100 for the full control effect
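Nucleotide hydrolysis assay: TRiC at 20–40 nM final (set by batch activity) with 10 uM ATP, 30 min at 37 °C, in presence of 76 uM compound. Detection by competitive ADP HTRF, 30 min ambient.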
aSyn yeast inh – inhibitors of alpha-synuclein toxicity in yeast | Potency, µM (series often up to 46.1 µM), without a hit: top-dose growth rescue (activation), most hits filed as activators | 370,000 compounds, 0.14% hits | Yeast expressing alpha-synuclein, growth rescue, BacTiter-Glo, 24 h; note: potency is the fitted concentration of half-maximal effect; % of control where 0% means no effect; nearly all actives have a fitted effect of over 65% in size
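Galactose-induced alpha-syn yeast (OD600=0.02, raffinose-pregrown) + pinned cpd, 24 hr, 30 deg C; growth by BacTiter-Glo luminescence. Growth restoration scores as activation.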
FUS suppressor – suppressors of FUS proteinopathy in yeast; S. cerevisiae FUS-expressing, growth rescue, OD600, 24 h; Potency, µM (doses to about 76.6 µM), usual class: activators; 390,000 compounds, 0.24% hits; AID 1347120;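 note: potency is the fitted concentration of half-maximal effect; plate controls were DMSO vehicle for no effect and reference control for full effect; nearly all actives have a fitted effect of over 55% in size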
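Toxicity suppression screen in FUS-yeast. Cells induced with 2% galactose, starting OD 0.005, treated 24hr at 30C with compounds at multiple final concentrations; growth by OD600.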
TDP-43 yeast inh – rescues yeast growth from TDP-43 toxicity; Potency, µM (series often up to 46.1 µM), without a hit: at the highest dose growth rescue (activation), most hits filed as activators; TDP-43 expressing yeast growth rescue, BacTiter-Glo, 24 h; 410,000 compounds, 1.8% hits; note: potency is the fitted concentration of half-maximal effect; % of control where 0% means no effect; nearly all actives have a fitted effect of over 50% in size
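Yeast expressing TDP-43 (pregrown in raffinose, seeded at OD600=0.02 in galactose medium) exposed to compounds 24 hr at 30 deg C. Growth read by BacTiter-Glo luminescence; rescue of toxicity appears as increased signal.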
Abeta rescue – compounds reversing amyloid beta toxicity in yeast; yeast expressing A-beta42, growth rescue, OD600, 48 h; response scale: 0% DMSO, 100% iron-clioquinol control; Potency, µM (doses to about 46.1 µM), most hits filed as activators; 410,000 compounds, 0.063% hits; AID 1347071; note: potency is the fitted concentration of half-maximal effect; nearly all actives have a fitted effect of over 55% in size
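Yeast growth medium received pinned compounds, then yeast cells expressing toxic A-beta were added; plates incubated at 30 C for 48 hr. Growth read as absorbance at 600 nm, normalized to DMSO and equimolar FeCl3 plus clioquinol controls.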
MmCpn inh – inhibitors of Methanococcus maripaludis chaperonin TRiC (MmCpn) | purified Mm-Cpn ATPase, ADP Transcreener TR-FRET | Potency, µM (doses to about 76.9 µM), inactives show at the highest dose activity, negative = inhibition, hits mostly inhibitors | 330,000 compounds, 0.031% hits | AID 504842; note: potency is the fitted concentration of half-maximal effect; % is set by controls: 0 for no effect and ±100 for the full control effect; nearly all actives have a fitted effect of over 80% in size
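ATP (10 uM final) was added to archaeal chaperonin (25 nM final) after 10 min exposure to test compound at 37°C; after 30 min further incubation, ADP was detected by competitive TR-FRET.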
An asterisk follows results filed as active; i = inactive; ? = inconclusive; / = not tested or not shown; [ ] = dose if it differs, or a comment. Unless noted, calls come from the whole dose curve; as a rule, active = well fitted curve in the direction sought with a large enough effect; inconclusive = small, poorly fitted or top-dose-only effect, or another doubt; inactive = no such curve, though single readings can be large; an effect the other way counts as inactive or inconclusive.

SMILES	CCT modulator	aSyn yeast inh	FUS suppressor	TDP-43 yeast inh	Abeta rescue	MmCpn inh
CCCc1nc(SCC(=O)c2ccccc2)c2c(=O)n(C)c(=O)n(C)c2n1	-3	?	i	14µM*	i	-1%
CCCc1c(C(=O)OCC)[nH]c2c1C(=O)CCC2	-1	-5%	i	?	i	2%
C[C@H]1[C@@H](NC(=O)c2cccc(N(C)C)c2)CC[C@@]23CCCN2C(=O)CCC[C@@H]13	/	/	i	/	/	/
Cc1ccc(NC(=O)CSc2nc(-c3ccco3)cc(C(F)(F)F)n2)cc1	/	/	i	10%	i	/
O=C(Nc1c(Cl)cccc1Cl)c1cc(-c2ccc3c(c2)OCO3)on1	/	/	i	33%	i	/
CC[N+](C)(C(=O)O)/C(=C\c1ccccc1)c1ccnc2ccccc12 (configuration not stated)	/	5%	/	/	/	/
Cc1ccc(-c2csc(NC(=O)CSC3=NCCS3)n2)cc1	0	/	i	7.1µM*	i	-6%
S=C(NC1CC1)SCc1ccco1	-2	7%	i	28µM*	i	1%
Cc1cccc(-c2noc(-c3cc(C(C)C)[nH]n3)n2)c1	/	/	i	-8%	i	/
Cc1cc(C)c(C)c(OCc2nc(-c3cccnc3)no2)c1	3	/	i	-14%	i	-2%
COc1ccc(C2CC(c3ccccc3C(F)(F)F)=NN2c2ccc(S(N)(=O)=O)cc2)cc1 (configuration not stated)	1	5%	i	15%	i	-11%
C(=N/Nc1nc(-c2ccccc2)cc(-c2ccccc2)n1)/c1cccnc1	-3	8%	/	14µM*	i	-11%
CCc1nnc(NC(=O)C2Cc3ccccc3CN2S(=O)(=O)c2ccc(C)cc2)s1 (configuration not stated)	-3	1%	14µM*	17%	i	-1%
CCOc1cc(-c2cc(-c3ccccc3)nc(N)c2C#N)ccc1O	0	0%	i	-11%	i	-5%
Cc1cccc(CN2C(=O)[C@@H]3Cc4c([nH]c5ccccc45)C(C)(C)N3C2=O)c1	/	/	i	/	7.9µM*	/
CC1(Cc2cc(Cl)ccc2C(F)(F)F)C(=O)Nc2c(Cl)cccc21 (configuration not stated)	0	0%	i	2%	i	/
CC(C)(C)C1CCc2nc(NC(=O)Cc3ccc(Cl)cc3)sc2C1 (configuration not stated)	/	/	i	29%	?	/
COc1ccc(OCc2nn3c(-c4ccccc4)nnc3s2)cc1	/	/	i	/	/	/
CC1=CCC2C(=O)N(c3ccc(Br)cc3C)C(=O)C2C1 (configuration not stated)	-6	0%	i	?	i	-3%
CCOc1cc(C(c2c(C)[nH][nH]c2=O)c2c(C)[nH][nH]c2=O)ccc1OC(=O)c1cccc([N+](=O)[O-])c1	-1	0%	35µM*	-19%	i	1%
Cc1ccc2occ(CC(=O)Nc3c(C)cccc3C)c2c1	/	/	i	13µM*	i	/
COc1cccc(CSc2nnc(CSc3nc4nc(C)cc(C)n4n3)s2)c1	2	2%	i	20µM*	i	2%
COc1ccc(CCNC(=O)c2ccc(CSc3ccc(Cl)cc3)o2)cc1OC	/	/	?	33µM*	/	/
COc1cnc(-c2ccccn2)nc1Sc1c(Cl)cccc1Cl	-1	-1%	i	6%	?	2%
Cc1c(C(=O)Nc2ccc(F)cc2F)nnn1-c1ccccc1Br	/	/	i	32µM*	i	/
SMILES	CCT modulator	aSyn yeast inh	FUS suppressor	TDP-43 yeast inh	Abeta rescue	MmCpn inh
COc1cc(NC(=O)C(Cc2ccccc2)n2cccc2)cc(OC)c1 (configuration not stated)	0	5%	i	20µM*	i	2%
Cc1ccc2c(c1)nnn2C1CCN(C(=O)c2ccccc2F)CC1	-2	-5%	i	26%	i	0%
Cc1nn(CC(=O)OCCOc2ccc(Br)cc2)c(C)c1[N+](=O)[O-]	-3	6%	i	13µM*	i	0%
CC(=O)Nc1cccc(NC(=O)CSc2cn(CC(=O)N3CCCCCC3)c3ccccc23)c1	/	/	i	17%	i	/
O=C(NCc1ccccc1)c1cccc2c(-c3cccnc3)coc12	0	0%	i	?	i	/
O=C(O)Cc1coc2ccc3ccccc3c12	3	1%	i	/	?	1%
CC(C)N(Cc1ccccc1)C(=S)NC(=O)C1(C)CC1(Cl)Cl (configuration not stated)	0	0%	i	35µM*	?	-1%
COc1cccc(CNC(=O)c2cc3c(c(-c4cccc(-c5cccc(C#N)c5)c4)n2)[C@H](CCO)N(S(=O)C(C)(C)C)C3)c1 (some centres not stated)	2	-4%	22µM*	?	i	/
COc1cccc(Nc2c(F)c(OC)c(F)c(F)c2C(=O)O)c1	-1	-2%	i	0%	i	3%
Cc1ccc2nc(Cl)c(C3CC(c4ccco4)=NN3C(=O)CCCC(=O)O)cc2c1 (configuration not stated)	-109*	6%	?	-15%	i	1%
CCCc1cc(C(=O)Nc2ccc(C(=O)c3ccc(F)cc3)cc2)n(C)n1	1	-23%	?	?	i	1%
Cc1ccc(C(C)C)c(OCCSc2nc3ccccc3n2CC(O)CO)c1 (configuration not stated)	/	/	i	35µM*	i	/
CC[C@]1(c2ccc(C)cc2)C(=O)N(C(=O)OC(C)C)N1C(=O)OC(C)C	/	/	i	/	/	/
Cc1nc(N2CCCCC2C)c2c(C)c(C(=O)Nc3ccccc3C(F)(F)F)sc2n1 (configuration not stated)	1	-24%	i	14µM*	i	-10%
C=CC[C@@H](CC(=O)N[C@@H](CO)Cc1ccccc1)C(=O)N[C@H](C)COC(=O)[C@@H](CC=C)Cc1ccc(F)cc1	1	0%	i	14%	i	1%
O=C1CC(c2ccccc2)=Nc2ccccc2N1Cc1ccccc1	-6	10%	i	13µM*	i	1%
Cc1ccccc1CN1CCCCC(NC(=O)C(C)(C)C)C1=O (configuration not stated)	/	/	i	/	/	/
COc1ccc(OC)c(-c2cc(C(=O)N3CCOCC3)no2)c1	-1	1%	i	16%	i	1%
COc1ccccc1N1CCN(C(=O)c2ccc(Cn3c(=S)[nH]c4cc5c(cc4c3=O)OCO5)cc2)CC1	-31*	5%	i	12%	i	-4%
CCC(=O)N1CCN=C1SCc1ccccc1Cl	-63*	-1%	i	9%	i	0%
Cc1cccc(NC(=O)OC2CC3CC2[C@H]2CCCCN2C3)c1 (some centres not stated)	/	/	i	/	/	/
